Drawing on the OligoGym collection, this text covers sensor-assay potency score (higher = more potent) for 39 sequences.
Further: reference of the scale not given here.

For the first assay, the target named is HSF2. The assay is described as follows: pooled miR-30 sensor sort-seq; sequence = guide strand. The settings on record: shRNA.
In the case of TTAGTTTCTGGAATAACTGGGA, the sensor-assay potency score (higher = more potent) was -0.0464. The same measure, in the same setting: to TAAACCTTCAGTCCTACTGTGT belongs -0.618; to TAAACTGGACAATCTTTCGAAT, -0.594. The sequence TTTCTTGCTTTACAATTCCAGA returned a sensor-assay potency score (higher = more potent) of -1.24.

TATGCAGCTGAGTAACACCTGA displayed a sensor-assay potency score (higher = more potent) of -0.731.

In turn, TTTGAAGATGAAACCTTCCTTT had a sensor-assay potency score (higher = more potent) of 0.173. Same read-out and setting: next, TAAAACTAGTCCAACTAACTGG: -0.42; TTCCTGTTTTATCTGAACCTTC: -0.752; TAACTTGTTGCTGTTGTGCATG: -0.847.

For the sequence TTCATTGTCATCTTCAACGATG, the sensor-assay potency score (higher = more potent) was -0.744. In the case of TTGAACATGAATAAACGTCTTT, the sensor-assay potency score (higher = more potent) was found to be 0.178. On the same count and under the same terms, next, TACATCTGCGTAACTATGCAGC: -0.31.

The next assay addresses HSP90AA1. Described as above. The settings on record: shRNA.
On to TTATCCATGATGAAAACTCTGC, for which the sensor-assay potency score (higher = more potent) was -0.426. Sequence TACAACTTTAAGCAGAATGTGA returned a sensor-assay potency score (higher = more potent) of -0.45.

Sequence TTGAGTTGTCTCTTAGGGCTTG had a sensor-assay potency score (higher = more potent) of 0.45.

As to TTCTCCTTCATTCTGGTGCAGT, the sensor-assay potency score (higher = more potent) is -0.91. On the same count and under the same terms, to TCGGTTTGACACAACCACCTTT belongs -0.307.

As to TACAATTTGATGTTGTTCTTTT, the sensor-assay potency score (higher = more potent) was -0.348.

Consider TTGATCGATGTACTTTTCCTTA, for which the sensor-assay potency score (higher = more potent) is -0.594. Still for that read-out and setting: to TTGCTTTGTTGCAACATCTCAC belongs 0.536; to TTTGTTGCAACATCTCACGGGA, 0.467.

Turning to TTTCTCTTCTTCATCCTCTGGA, the sensor-assay potency score (higher = more potent) stood at 0.444. On the same count and under the same terms, to TTGATCATCCTGTAGATCCTGT belongs 0.84; to TTTTTGACCAAATTCTTCCTGA, 0.315.

In another assay the target is HSP90B1. The description is as above. Particulars: shRNA.
As for TTTTTAACCAACTCTTCTCTGG, the sensor-assay potency score (higher = more potent) is -0.121. The same measure, in the same setting: to TTTCATCGAACTTCACTCCTTC belongs 0.873. On to TATCATTGTATTTATCATCAGC, for which the sensor-assay potency score (higher = more potent) was -0.644. Same read-out and setting: to TTGCTGAAGAGTCTCGCGGGAA belongs -0.855. Sequence TTTTGAAGTGACAATAACCTTA yielded a sensor-assay potency score (higher = more potent) of 0.45. TTTTACATCAAGAATAGTCAGT displayed a sensor-assay potency score (higher = more potent) of 0.0481. Still for that read-out and setting: to TTAAAAACTCGCTTGTCCCAGA belongs 0.327; to TTCTTGATCATGTCCAGCGTTT, -0.303; to TTTATCATCAGCAATCTTCTTG, 0.391. Same read-out and setting: next, TTCATCGTCAGCTCTGACCGAC: 0.128; TTTGAAGTGACAATAACCTTAT: -0.631; TTTGTGATGCATTTAATCCATC: -1.31.

Another assay concerns the target HSPA1A. Described as above. Particulars: shRNA.
TTCAACATTGCAAACACAGGAA returned a sensor-assay potency score (higher = more potent) of 0.422. For TTAAAAAGAAGAAATAGTCGTA, the sensor-assay potency score (higher = more potent) stood at 0.533. Same read-out and setting: next, TGCAAAGTCTTGAAGCTCCAAA: -0.87.
